# Test results from PubChem BioAssay (NCI).
# About 83,000 compounds went through this panel and 20% of them were active in at least one assay; those are over-represented in the sample as a whole.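 Growth was measured after 48 h exposure to one concentration of compound in 96-well plates. Values under 10 count as active.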 Unmarked numbers belong to inactive results. Calls of active or inactive are those of the source.
# Columns and labels:
# Assay in all cases: NCI-60 one-dose screen, 48 h (100 = growth as untreated, 0 = no growth, -100 = all killed)
# HT29 colon = details: 10 µM unless noted
# SNB-75 CNS = details: 10 µM unless noted
# SNB-19 CNS = details: 10 µM unless noted
# U251 CNS = details: 10 µM unless noted
# PC-3 prostate = details: 10 µM unless noted
# SK-MEL-5 melanoma = details: 10 µM unless noted
# UACC-62 melanoma = details: 10 µM unless noted
# LOX IMVI melanoma = details: 10 µM unless noted
# SK-MEL-2 melanoma = details: 10 µM unless noted
# SK-MEL-28 melanoma = details: 10 µM
SMILES,growth (HT29 colon),growth (SNB-75 CNS),growth (SNB-19 CNS),growth (U251 CNS),growth (PC-3 prostate),growth (SK-MEL-5 melanoma),growth (UACC-62 melanoma),growth (LOX IMVI melanoma),growth (SK-MEL-2 melanoma),growth (SK-MEL-28 melanoma)
C=C1C(=O)O[C@H]2[C@H]1CC/C(COC(=O)/C=C\C(=O)O)=C\CC[C@@]1(C)O[C@@H]21,108%,79.4%,98.8%,108%,102%,102%,98%,99.4%,112%,
C=C(C)CCC(C)N1CCC(N2CCC(C(=O)NCCc3ccccc3)CC2)CC1 (centres undefined),39.3%,105%,102%,77.4%,59.7%,10.9%,68.9%,63.1%,99.3%,90%
O=C(Nc1ccc(C23CC4CC(CC(c5ccccc5)(C4)C2)C3)cc1)c1cccs1,53.8%,98.6%,91.9%,69.8%,60%,56.1%,63.8%,76.5%,75.6%,
N#C/C(=C\c1c(-c2ccccc2)[nH]c2ccccc12)S(=O)(=O)c1ccccc1,18.3%,12.4%,40.3%,33.4%,5.37% (active),,34.3%,42.7%,,52.4%
COc1ccccc1CNC(=O)C1c2ccccc2C(=O)N(CC(C)C)C1c1cccs1 (centres undefined),11.9%,67.5%,90.6%,49.7%,47.8%,52.2%,46.4%,,,58.1%
NC(CCl)=NCCC[C@H](N)C(=O)O,105%,89.6%,97.3%,97.4%,76%,93.1%,91.5%,96.3%,93.3%,
COc1ccc(N(C)c2nc(N)nc3sc4c(c23)CCCC4)cc1,-4.37% (active),51.3%,23.8%,15.8%,27%,,42.9%,22.6%,16.6%,55%
CCOC(=O)C1=C(C)c2ccc(OC)c(OC)c2C1,95%,89.9%,104%,90.4%,102%,96.3%,98.5%,96.1%,89.5%,
Nc1ccc(C2c3ccccc3Oc3ccccc32)cc1,99.3%,84.5%,105%,93.3%,90%,,94.8%,90.8%,110%,114%
O=C(Nc1ccc(F)cc1F)c1cc(Br)ccc1O,27.8%,-17.9% (active),12.1%,3.39% (active),-8.08% (active),,-19.7% (active),17%,-27.5% (active),16.5%
